We go through 60 compounds from PubChem BioAssay AID1259422 (The Scripps Research Institute Molecular Screening Center, 2018).

Where “and” joins values, the source holds several entries; their conditions need not be identical. Identical values can stand only once. Among all 640,000 compounds or so, about 9,300 (1.5%) were called active. This excerpt belongs to a sample that is enriched for actives. Unmarked numbers belong to inactive results. Rule as the data show it: active = inhibition above about 32%; inactive = the rest.

This experiment can be described thus: TEAD-YAP interaction inhibition, primary screen, TEAD-YAP interaction inhibitor project, luminescence, HEK-TIYL cells (AID 1259422).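 Also: 0% = median of test compound wells and 100% = reference inhibitor wells.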 The conditions noted are these: TEAD-Gal4/YAP UAS-luciferase luminescence, at 9.12 µM, stronger effect = higher value.
In general, inhibition refers to the change of the read-out against control, counted positive when it falls. `COc1ccc(C2=CC(c3ccc(OC)c(OC)c3)n3ncnc3N2)cc1OC` (stereo not given): the inhibition is 3.8%.
In the case of `COc1ccc(Cl)cc1Nc1c(-c2ccc3c(c2)OCC(=O)N3)c(=O)c1=O` it was 2.85%.
Consider `CCOc1ccccc1OCC(=O)NN`, for which the inhibition was 58.7% (active).
In the case of `C=C(C)C1C=C(C)/C(=N/NC(=O)c2ccc(N3CCCC3=O)cc2)CC1` (stereo not given) it was 0.92%; in that of `COc1cc(NS(=O)(=O)c2ccc(N/C=C\C(=O)c3cccs3)cc2)nc(OC)n1`, -5.11%.
Under `CC(=O)c1ccc(OCc2cc(C(=O)NCc3cccc(-n4cccn4)c3)no2)cc1` stands -59.7%.
Under `O=c1onc(-c2cccs2)n1Cc1ccccc1` stands 4.82%; under `O=C1CCCC2=C1C(c1ccc(Cl)cc1)Nc1ccc(C(=O)c3ccccc3)cc1N2` (stereo not given), 13.4%; under `CCCNc1ccc2ncc(-c3cccc(OC)c3)n2n1`, 59.2% (active).
Consider `O=C1NC2(CCN(C(=O)C3CCN3C3CCCCC3)CC2)Nc2ccccc21` (stereo not given), for which the inhibition was 7.24%.
In the case of `Clc1ccccc1OCc1nn2c(Cc3ccccc3)nnc2s1` it was -7.7%.
Turning to `COc1ccccc1N/C=C/C(=O)c1ccc(OC)c(OC)c1`, the inhibition is -24% and -18.3%.
In the case of `COc1ccc(-c2cccc(C(=O)Nc3ccc(Oc4ccccc4)cc3)n2)cn1`, the inhibition is -3.01%.
In the case of `COC(=O)N1CCC(C(=O)N(C)C(c2ccc(F)cc2)c2ccccn2)CC1` (stereo not given) it was 11.1%.
As to `COc1ccc(-c2noc(CCC(=O)N(C)C)n2)cc1`, the inhibition is -26.2%.
On to `COc1ccc(CCNC(=O)CCn2c(SCc3cccc(Cl)c3)nc3ccccc3c2=O)cc1OC`, for which the inhibition is -6.64%.
In the case of `COc1ccc(OC(C)C(=O)Nc2cccc(Br)c2)cc1` (stereo not given) it was 5.3%; in that of `CC(C)N(C(=O)NCCC(=O)c1ccc(F)cc1)C(C)C`, -1.1%.
Under `Cc1ccc(C(c2cc(Cl)c3cccnc3c2O)N2CCN(c3ccccn3)CC2)cc1` (stereo not given) stands 38% (active); under `CCCN1C(=O)c2ccccc2NC1c1ccc(OC)c(COc2ccc(Cl)cc2)c1` (stereo not given), 1.41%.
In the case of `CCCCCCOc1cccc(NC(=O)Cn2c(-c3nonc3N)nc3ccccc32)c1` it was 10.4%; in that of `CC(=O)NC1=NN(C(C)=O)C(C)(c2ccc(Cl)s2)S1` (stereo not given), 63.5% (active).
As for `CN(C(=O)n1nnc2ccccc21)c1ccccc1`, the inhibition is 44.2% (active).
Under `COc1ccc(/C=C2N=C(/C=C/c3ccc(Cl)cc3Cl)OC\2=O)cc1OC(C)=O` stands -1.28%; under `O=S(=O)(c1ccc(Cl)c(C(F)(F)F)c1)N1CCNCC1`, 3.58%; under `COc1ccccc1-n1cnc2cc(NC(=O)c3ccccc3)ccc21`, 38% (active).
As to `Cc1nc(NC(=O)CSc2nnc(-c3ccccc3)n2C)sc1C`, the inhibition is 9.15%.
On to `COc1cc(/C=C2/SC(=S)N(CC(=O)O)C2=O)cc2c1OCO2`, for which the inhibition was 2.97%.
In the case of `CC(=O)Oc1cccc(C(=O)Nc2ccccc2Br)c1` it was 14.5%; in that of `COc1ccc(Nc2cc(=O)oc3ccccc23)cc1`, 36.2% (active).
Under `O=C(c1cc(-c2ccncc2)nc2ccccc12)N1CCN(c2ccccc2)CC1` stands 57% (active).
In the case of `Cc1cc(C(=O)COC(=O)CCC(=O)c2cccs2)c(C)n1Cc1ccco1` it was -6.67%; in that of `Cc1nc(NCCCN2CCOCC2)cc(-c2ccccn2)n1`, 5.82%; in that of `COc1ccc(CNC(=O)c2ccccc2N(Cc2ccccc2)S(=O)(=O)c2ccc(C)cc2)cc1`, 1.46%.
In the case of `CCOC(=O)c1ccc(NC(=O)c2ccc(S(=O)(=O)N3CCN(C(=O)OCC)CC3)cc2)cc1`, the inhibition was -0.65%.
With `CC(=O)NCCCc1ccc(-c2csc(N)n2)cc1`, the inhibition was 56.7% (active).
Under `CCOc1cc(CN2CCC(C(=O)NCCc3ccccc3)CC2)ccc1O` stands -8.29%; under `COc1ccc(CCNC(=O)CCS(=O)(=O)c2cccc3cccnc23)cc1OC`, 10.6%.
Under `CN(C)c1cccc(C(=O)N2CCN(c3cccc(Cl)c3)CC2)c1` stands 32.4% (active).
In the case of `COC(=O)NCC(C)OC(=O)Nc1ccc(C)cc1` (stereo not given) it was -12.2%.
As for `O=C(Nc1ccc(-c2nc3cc(Cl)ccc3o2)cc1)c1ccc(-c2ccc(Cl)cc2)o1`, the inhibition was -100%.
In the case of `COc1ccc(-n2nc3c(c2NC(=O)c2cccc(OC)c2OC)CS(=O)C3)cc1` (stereo not given) it was -1.38%; in that of `CCN(CC)CCNC(=O)c1ccc(Nc2cc(Nc3ccccc3C(=O)NC)c(C(F)(F)F)cn2)c(C)c1`, 84.7% (active).
In the case of `Cc1cccc(C(=O)OCC(=O)NC2CCCCC2C)c1O` (stereo not given) it was 7.9%; in that of `CN1CCN(NC(=O)c2cc3c(s2)CCCCC3)CC1`, 12.5%.
Regarding `COc1ccc(N2CCN(C(CNC(=O)c3cccs3)c3ccc4c(c3)OCO4)CC2)cc1` (stereo not given), the inhibition was -22.3%.
For `CCNCC(=O)Nc1ccc(NC(C)=O)cc1`, the inhibition was 5.37%.
In the case of `CCOc1cc(C2CC(=O)NC(SCC(=O)OCc3ccccc3)=C2C#N)ccc1O` (stereo not given) it was -6.79%; in that of `CCC(=O)Oc1ccc(OC)cc1C1Oc2nc(SC)nnc2-c2ccccc2N1C(=O)CC` (stereo not given), -5.21%; in that of `Oc1ccc(-c2cnc3c(NCc4ccco4)nccn23)cc1`, -72.4%.
Take `O=C(Nc1ccc2c(c1)OCCO2)Nc1nnc(N2CCCCCC2)s1`: the inhibition was -9.25%.
Take `CCCn1nnnc1NC(=O)c1ccc(-c2cccc(Cl)c2)o1`: the inhibition is -16.9%.
For `CCOC(=O)CSc1ccc(C(=O)N2CCN(c3ccccc3OC)CC2)cc1[N+](=O)[O-]`, the inhibition is 3.32%.
Consider `COc1ccc(Cl)cc1C(=O)N1CCN(c2cccc(Cl)c2)CC1`, for which the inhibition was 64% (active).
In the case of `CCOC(=O)Cn1c(=O)c2c(nc3n2CC(C)CN3c2ccccc2C)n(C)c1=O` (stereo not given) it was 2.64%.
Under `CCCCOc1ccccc1C1C(C(=O)OCCOCC)=C(C)NC2=C1C(=O)CC(C)(C)C2` (stereo not given) stands -1.41%; under `O=C(OCCN1C(=O)c2cccc3c(N4CCCCC4)ccc(c23)C1=O)c1cc(Cl)cc(Cl)c1`, -2.51%.
In the case of `CC(=O)N(C1=C(N2CCOCC2)C(=O)c2ccccc2C1=O)C1CCCCC1`, the inhibition is 13.4%.
Regarding `O=C(CSc1nc2ccc(Br)cc2c2nc3ccccc3n12)NCc1ccccc1`, the inhibition is 0.74%.
For the compound `Cc1cc(C(=O)COC(=O)c2ccc([N+](=O)[O-])o2)c(C)n1Cc1cccs1`, the inhibition was 0.16%.
